Many of the other results were omitted from the sample, so hits are more common in it than they were.
GALK inh: qHTS Assay for Inhibitors of Human Galactokinase (GALK). P51570. Potency, µM (series often up to 57.5 µM), most hits filed as inhibitors. 270,000 tested, 0.007% active. Purified GALK, Kinase-Glo residual ATP luminescence. AID 1868, 2009
Target sequence (P51570 whole entry, looked up): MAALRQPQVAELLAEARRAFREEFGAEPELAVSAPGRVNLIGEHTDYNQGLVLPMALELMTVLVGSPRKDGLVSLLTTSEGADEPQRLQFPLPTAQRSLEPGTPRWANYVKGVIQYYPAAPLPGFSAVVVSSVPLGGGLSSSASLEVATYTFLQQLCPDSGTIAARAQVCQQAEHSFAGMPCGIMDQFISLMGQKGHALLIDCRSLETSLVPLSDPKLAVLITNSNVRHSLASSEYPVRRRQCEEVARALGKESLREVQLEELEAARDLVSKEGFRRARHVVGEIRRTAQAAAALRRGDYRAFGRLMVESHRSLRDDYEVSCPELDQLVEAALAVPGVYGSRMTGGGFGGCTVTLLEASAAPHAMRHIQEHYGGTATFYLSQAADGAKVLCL
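GALK at 5 nM final was combined with compound, 35 uM ATP and 100 uM galactose in HEPES pH8.0 with MgCl2 and DTT. The reaction ran one hour at room temperature before luminescent ATP detection.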
HttQ103 aggreg: qHTS Multiplex Assay to Identify Dual Action Probes in a Cell Model of Huntington: Aggregate Formation (GFP) | PC12 HttQ103-GFP aggregates, Acumen cytometry, 40 h | Potency, µM (top dose mostly 46.1 µM), most hits filed as inhibitors | 220,000 tested, 1.1% active | AID 1688, 2009; further: nearly all actives have a fitted effect of over 60% in size
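Using laser scanning cytometry, GFP-positive aggregates were counted after lysis of PC12 cells induced with 100 nM tebufenozide to express HTT exon 1 Q103–GFP. Compounds were tested in titration.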
PI4K2A inh: qHTS for small molecular inhibitors of PI4K2A; Phosphatidylinositol 4-kinase type 2-alpha (Homo sapiens), Q9BTU6; purified PI4K2A, ADP-Glo luminescence, 1 h; stronger effect = lower value; activity change, negative = inhibition, % at 76.9 µM; 420,000 tested, 0.13% active; AID 1346378, 2018; in the data active means activity change below about -50%; inconclusive means mostly about -30% to -49%
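In this quantitative HTS, ADP production by PI4K2A was quantified luminescently after 1 h at ambient temperature; 100 microM adenosine served as plate-quality control.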
HTT cytoprotect: qHTS Multiplex Assay to Identify Dual Action Probes in a Cell Model of Huntington: Cytoprotection (ATP) | 230,000 tested, 0.14% active | PC12 HTT-Q103 induced, cytoprotection, ATP luminescence, 40 h | Potency, µM (doses to about 56.4 µM), usual class: activators; further: nearly all actives have a fitted effect of over 45% in size
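Quantitative HTS on tebufenozide-induced (100 nM) PC12 cells expressing HTTQ103 exon 1–GFP; compounds tested as a concentration series; survival measured via cellular ATP.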
Hits are given with their value; ! = a repeat was not active; [ ] = another dose, or the depositor's remark. Unless noted, the call rests on the fitted dose curve; in most records, active means well fitted curve in the direction sought with a large enough effect; inconclusive means small, poorly fitted or top-dose-only effect, or another doubt; inactive means no such curve, though single readings can be large; an effect the other way counts as inactive or inconclusive.

What do the screens show for `CCNC(=O)[C@@H]1CCCN1C(=O)[C@H](CCCN=C(N)N)NC(=O)[C@H](CC(C)C)NC(=O)[C@@H](Cc1c[nH]c2ccccc12)NC(=O)[C@H](Cc1ccc(O)cc1)NC(=O)[C@H](CO)NC(=O)[C@H](Cc1c[nH]c2ccccc12)NC(=O)[C@H](Cc1cnc[nH]1)NC(=O)[C@@H]1CCC(=O)N1`?
HttQ103 aggreg: 7.9µM; HTT cytoprotect: inactive

Results for O=C(c1ccco1)N1CCN(C(=O)C(Sc2ccccc2)c2ccccc2)CC1 (stereo unspecified) ?
GALK inh: inactive; HttQ103 aggreg: 10µM; PI4K2A inh: inactive; HTT cytoprotect: inactive[0.074 µM]

What do the screens show for `COc1cccc(-c2nnc3n2N=C(c2ccc(Cl)cc2)CS3)c1`?
PI4K2A inh: inactive

What do the screens show for `CCCCc1c(CCC)c(=N)c2ccccc2n1C`?
HttQ103 aggreg: 8.91µM; PI4K2A inh: inactive; HTT cytoprotect: inactive[10 µM]

How did CC(C)Oc1ccc(C(=O)Nc2nc3ccccc3[nH]2)cc1 do in these assays?
GALK inh: inactive; PI4K2A inh: -56.0

How did O=C(N/N=C/c1cc(Cl)ccc1O)c1cccnc1 do in these assays?
GALK inh: inactive; PI4K2A inh: inactive

Results for COc1ccc(-c2cc(CNC(=O)CCl)on2)cc1 ?
GALK inh: inactive; HttQ103 aggreg: 17.8µM; PI4K2A inh: inactive; HTT cytoprotect: inactive

Results for O=S(=O)(NCc1ccncc1)c1ccc(Br)s1 ?
GALK inh: inactive; HttQ103 aggreg: 2.51µM; PI4K2A inh: inactive; HTT cytoprotect: inactive[0.074 µM]

Results for O=C(O)c1cccc(CN2C(=O)c3ccccc3C2=O)c1 ?
GALK inh: inactive; PI4K2A inh: inactive

What do the screens show for `O=C(NC(Cc1ccccc1)c1nc2ccccc2[nH]1)c1ccc(Cl)c([N+](=O)[O-])c1` (stereo unspecified)?
GALK inh: inactive; HttQ103 aggreg: 7.94µM; PI4K2A inh: inactive; HTT cytoprotect: inactive[10 µM]

What do the screens show for `COc1ccc(-c2cnnc(CCCn3ccnc3-c3ccccc3)n2)cc1`?
HTT cytoprotect: inactive[10 µM]

What do the screens show for `Cc1csc(=Nc2c(C)n(C)n(-c3ccccc3)c2=O)n1Cc1ccccc1`?
GALK inh: inactive; HttQ103 aggreg: inactive[9.22 µM]; PI4K2A inh: inactive; HTT cytoprotect: inactive

What do the screens show for `Cn1c(=O)oc2cc(S(=O)(=O)NCc3ccncc3)ccc21`?
GALK inh: inactive; HttQ103 aggreg: 8.9µM; PI4K2A inh: inactive; HTT cytoprotect: inactive[0.074 µM]

What do the screens show for `CCCCn1c(CN(C)Cc2ccccc2)nc2c1c(=O)n(C)c(=O)n2C`?
GALK inh: inactive; HttQ103 aggreg: 20µM; PI4K2A inh: inactive; HTT cytoprotect: inactive[10 µM]

How did CN1CCN/C1=C(/C(Cl)=C(Cl)Cl)[N+](=O)[O-] do in these assays?
GALK inh: inactive; HttQ103 aggreg: 16µM; PI4K2A inh: inactive; HTT cytoprotect: inactive

Results for C/C(=C(\CCO)SS/C(CCO)=C(\C)N(C=O)Cc1cnc(C)nc1N)N(C=O)Cc1cnc(C)nc1N ?
PI4K2A inh: inactive

What do the screens show for `COC(=O)[C@]12C[C@H](CC(=O)NCc3ccccc3)C(=O)N(Cc3ccco3)C1=C[C@H](COCc1ccccc1)O[C@@H]2C`?
PI4K2A inh: inactive

How did Cc1cccc(C(=O)Nc2sc(C)c(-c3ccccc3)c2C#N)c1 do in these assays?
GALK inh: inactive; HttQ103 aggreg: 22.4µM; PI4K2A inh: inactive; HTT cytoprotect: inactive

Results for Cc1nn(-c2ccc3ccccc3c2)c(=O)c2ccccc12 ?
GALK inh: inactive; HttQ103 aggreg: inactive[9.22 µM]; PI4K2A inh: inactive; HTT cytoprotect: inactive[10 µM]

What do the screens show for `Fc1ccc(C(CCCn2nnc(-c3cccnc3)n2)c2ccc(F)cc2)cc1`?
GALK inh: inactive; HttQ103 aggreg: 12.6µM; PI4K2A inh: inactive; HTT cytoprotect: inactive

How did CCc1cccc(CC)c1NC(=S)NCCc1c(C)[nH]c2ccc(C)cc12 do in these assays?
HttQ103 aggreg: 6.3µM; PI4K2A inh: inactive

Results for c1ccc(Cn2ccc3ccc(-c4ccc5ccn(Cc6cccc(-c7cccs7)c6)c5c4)cc32)cc1 ?
PI4K2A inh: inactive

What do the screens show for `O=S(=O)(N[C@@H]1CCCC[C@H]1N1CCOCC1)c1ccc(Cl)cc1`?
PI4K2A inh: inactive

What do the screens show for `O=C(Cc1cccs1)NCCSc1c(-c2ccc(Cl)cc2)[nH]c2ccccc12`?
HttQ103 aggreg: 22.4µM; PI4K2A inh: inactive

What do the screens show for `CC1=C(C(=O)O)N2C(=O)[C@@H](NC(=O)[C@H](N)C3=CCC=CC3)[C@H]2SC1`?
PI4K2A inh: inactive

How did CC(C)CC(=O)Nc1ccc(C(=O)NNC(=S)NC(=O)C2CCCCC2)cc1 do in these assays?
GALK inh: inactive; HttQ103 aggreg: 10µM; PI4K2A inh: inactive; HTT cytoprotect: inactive

How did CC(C)Cn1[nH]c2c3c(ccc2c1=O)C(=O)c1ccccc1C3=O do in these assays?
HttQ103 aggreg: 22.4µM; PI4K2A inh: inactive; HTT cytoprotect: inactive

What do the screens show for `O=C(Nc1nc2ccccc2[nH]1)c1ccccc1F`?
GALK inh: inactive; HttQ103 aggreg: inactive; PI4K2A inh: -79.9; HTT cytoprotect: inactive[0.074 µM]

What do the screens show for `O=C1CCC[C@H]2C[C@H](NCc3cccs3)CC[C@]23CCCN13`?
PI4K2A inh: inactive

How did NC(=O)NC1N=C([O][Al])NC1=O (stereo unspecified) do in these assays?
PI4K2A inh: inactive

Results for O=C1C=C(N(CCO)Cc2ccccc2)c2ccccc2C1=O ?
GALK inh: inconclusive; HttQ103 aggreg: 8.9µM; PI4K2A inh: inconclusive; HTT cytoprotect: inactive

How did C=C1CC[C@@H]2O[C@]2(C)CC[C@@H]2[C@H]1CC2(C)C do in these assays?
HTT cytoprotect: inactive

What do the screens show for `C[C@@H]1CNCCN1S(=O)(=O)c1cccc2cnccc12`?
HTT cytoprotect: 12.6µM!

What do the screens show for `CC(Oc1cc2oc(=O)cc(-c3ccccc3)c2cc1Cl)C(=O)NCC1CCC(C(=O)O)CC1` (stereo unspecified)?
PI4K2A inh: inactive

How did COc1cc2c(C#N)c(N3CCCCC3)nc(N)c2c(N)n1 do in these assays?
GALK inh: inactive; HttQ103 aggreg: 11.2µM; PI4K2A inh: inactive; HTT cytoprotect: inactive

What do the screens show for `O=c1[nH]c2[nH]c(=S)[nH]c(=S)c2[nH]1`?
HTT cytoprotect: inactive[10 µM]

Results for CN(NS(=O)(=O)c1ccccc1)c1nc2ccccc2nc1C(F)(F)F ?
GALK inh: inactive; HttQ103 aggreg: inactive; PI4K2A inh: inactive; HTT cytoprotect: inactive

Results for CC1(C)CC(=O)C2=C(C1)N(Cc1ccco1)C(=O)C2(NC(=O)c1ccc(Cl)cc1Cl)C(F)(F)F (stereo unspecified) ?
GALK inh: inactive; HttQ103 aggreg: inactive; PI4K2A inh: inactive; HTT cytoprotect: inactive

What do the screens show for `c1cnc2c(c1)ccc1cccnc12`?
GALK inh: inactive; HttQ103 aggreg: 7.9µM; PI4K2A inh: inactive; HTT cytoprotect: inactive[10 µM]

Results for O=C(Nc1ccccc1C(=O)O)c1cccc(NC(=O)c2ccc(Br)o2)c1 ?
GALK inh: inactive; HttQ103 aggreg: inactive; PI4K2A inh: inactive; HTT cytoprotect: inactive[10 µM]

How did COc1ccc(-n2c(SCC(=O)Nc3ccc(S(=O)(=O)Nc4nccs4)cc3)nnc2-c2ccccc2)cc1 do in these assays?
PI4K2A inh: inactive

How did Cc1ccc2c(c1)Oc1ccc(NC(=O)CCl)cc1C(=O)N2 do in these assays?
GALK inh: inactive; HttQ103 aggreg: 25µM; PI4K2A inh: inactive; HTT cytoprotect: inactive[10 µM]

How did COc1cc(C(=O)NC(c2ccc(Cl)cc2)c2cc(Cl)c3cccnc3c2O)cc(OC)c1OC (stereo unspecified) do in these assays?
PI4K2A inh: inactive

Source: PubChem
